About 83,000 compounds went through this panel and 20% of them were active in at least one assay; those are over-represented in the sample as a whole.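 Testing used 96-well plates and a 48-hour single-concentration exposure. Example: -40 means 40% of the starting cells died.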 Activity calls are given as the source filed them. Rule for the calls: active = growth percent below 10; inactive = the rest.
Tests used:
Experiment in all cases: NCI-60 one-dose screen, 48 h (100 = growth as untreated, 0 = no growth, -100 = all killed)
Conditions in all cases: 10 µM
[1] = system: HCT-15 colon
[2] = system: HT29 colon
[3] = system: SNB-75 CNS
[4] = system: SNB-19 CNS
[5] = system: U251 CNS
[6] = system: PC-3 prostate
[7] = system: SK-MEL-5 melanoma
[8] = system: UACC-62 melanoma
[9] = system: LOX IMVI melanoma
[10] = system: SK-MEL-28 melanoma
[11] = system: SK-MEL-2 melanoma
[12] = system: EKVX NSCLC
[13] = system: SN12C renal
[14] = system: UO-31 renal
[15] = system: TK-10 renal
[16] = system: ACHN renal
[17] = system: CAKI-1 renal
[18] = system: A498 renal
[19] = system: CCRF-CEM leukemia
[20] = system: MOLT-4 leukemia

Measured: growth

CC(=O)c1cc(C(=O)c2ccc3c(c2)NC(=O)CO3)n2ccc3ccccc3c12
inactive: [1] 71.1% | [2] 56.5% | [3] 114% | [4] 69.6% | [5] 26.5% | [6] 80.3% | [7] 57.6% | [8] 94.7% | [9] 56.5% | [10] 88.4% | [11] 107% | [12] 75% | [13] 86.1% | [14] 59% | [15] 78.2% | [16] 50% | [17] 55.4% | [18] 97.3% | [19] 82.9% | [20] 66.8%

CN1CCN(c2ccc(C(=O)/C=C/c3ccc(OC(F)F)cc3)cc2)CC1
active: [1] -49.1% | [5] -15.6% | [9] -100% | [20] 0.533%
inactive: [2] 13.4% | [3] 73.8% | [4] 47.4% | [6] 25.5% | [7] 52.9% | [8] 44.6% | [10] 67.5% | [11] 111% | [12] 80.1% | [13] 26.4% | [14] 31.4% | [15] 63.8% | [16] 65.5% | [17] 65.8% | [18] 51.6% | [19] 21.9%

N#Cc1ccc(-c2nn(-c3ccc(C(=O)O)cc3)cc2CNc2cc(Cl)cc(Cl)c2)cc1
inactive: [1] 25.6% | [2] 39.7% | [3] 78.5% | [4] 55.8% | [5] 32.8% | [6] 33.6% | [7] 23.9% | [8] 28.5% | [10] 18.1% | [11] 81.7% | [12] 63.3% | [13] 50.9% | [14] 33.2% | [15] 111% | [16] 55.3% | [17] 63% | [18] 103% | [19] 13.7% | [20] 15.8%
active: [9] 7.12%

O=C1Nc2ccc(F)cc2/C1=C/c1cccc(OCc2ccccn2)c1
active: [5] 7.32% | [9] 1.13% | [13] 9.51% | [19] 3.93%
inactive: [1] 10.5% | [2] 26.2% | [3] 116% | [4] 52.3% | [6] 36.6% | [7] 31.1% | [8] 26.5% | [10] 65.3% | [11] 46.6% | [12] 28.3% | [14] 34% | [15] 80.9% | [16] 37.9% | [17] 17.2% | [18] 87.3% | [20] 12.1%

CCCCSc1nc(Nc2ccc(/C(C)=N/NC(N)=S)cc2)c(C#N)c(-c2ccccc2)n1
active: [9] 5.73%
inactive: [1] 38.4% | [2] 61.2% | [3] 96.8% | [4] 50% | [5] 18.8% | [6] 28.9% | [7] 54.9% | [8] 64.5% | [10] 66.3% | [11] 90.4% | [12] 62.5% | [13] 19.8% | [14] 11.8% | [15] 48.8% | [16] 14.3% | [17] 33.5% | [18] 42.1% | [19] 49.2% | [20] 47.3%

CN1C(=O)N(C)C2SC(N/N=C/c3cccs3)=NC21 (stereo not given)
inactive: [1] 20.2% | [4] 30.3% | [5] 22.8% | [6] 48.3% | [9] 28.7% | [10] 47.5% | [12] 56.2% | [13] 26.5% | [14] 40.3% | [15] 63.7% | [16] 38.8% | [17] 20.8% | [18] 65.6% | [19] 20.3% | [20] 33.4%
active: [2] 7.66% | [3] -1.77% | [7] 8.57% | [8] 4.74% | [11] 9.78%

O=C(CNc1nc(-c2ccccc2)cs1)Nc1ccccc1
active: [1] -70.6% | [2] -53.9% | [4] -68.4% | [5] -85.2% | [7] -99.5% | [8] -90.1% | [9] -90.1% | [10] -60.1% | [11] -68.8% | [12] -93.3% | [13] -47.3% | [15] -79.4% | [16] -27.4% | [17] 5.53% | [18] -4.95% | [20] -3.86%
inactive: [3] 29.2% | [6] 12.3% | [14] 17.9% | [19] 14.9%

Cc1ccc(C(=O)N/C(=C2/OCCN2C)[P+](c2ccccc2)(c2ccccc2)c2ccccc2)cc1
inactive: [1] 110% | [2] 59.7% | [3] 99.9% | [4] 74.1% | [5] 75.5% | [6] 62.5% | [7] 72.2% | [8] 48.2% | [9] 44.8% | [10] 72.2% | [11] 81.1% | [12] 75.4% | [13] 86% | [14] 85.4% | [15] 102% | [16] 114% | [17] 102% | [18] 122% | [19] 73.5% | [20] 84.4%

COc1cc(/C=C/C(=O)c2ccc(S(=O)(=O)NCCNc3nc(Nc4ccc(F)cc4)nc(N(C)C)n3)cc2)cc(OC)c1OC
inactive: [3] 88.2% | [4] 15.6% | [7] 32.4% | [8] 34.2% | [10] 18% | [11] 98.4% | [12] 48.4% | [14] 40.2% | [15] 66.3% | [17] 20.1% | [18] 81.3%
active: [1] -65.9% | [2] -56.7% | [5] -81.2% | [6] 9.45% | [9] -100% | [13] -32.1% | [16] -49% | [19] 8.16% | [20] 8.5%

O=C(Nc1cccc(C(F)(F)F)c1)c1cncc(C#Cc2cnc3ccc(N4CCOCC4)nn23)c1
active: [1] -16.7% | [2] 5.68% | [3] -39.9% | [4] -6.03% | [5] -3.92% | [6] 6.2% | [7] -66.9% | [8] -22.1% | [9] -87.9% | [10] -17.8% | [11] -26.3% | [12] -22.3% | [13] 4.67% | [14] -31.7% | [16] 3.28% | [17] 6.18% | [18] -87.8% | [20] 3.44%
inactive: [15] 27.3% | [19] 10.6%

O=C(c1ccc(O)cc1)C1[C@H](c2ccccc2Br)[C@@H](c2ccccc2)NC12C(=O)Nc1ccc(Br)cc12 (stereo not given in full)
inactive: [1] 36.8% | [2] 26.8% | [3] 31.5% | [4] 53.4% | [5] 26.5% | [6] 23.3% | [7] 56.9% | [8] 42.3% | [9] 15.8% | [10] 77.7% | [11] 38.1% | [12] 32% | [13] 15.1% | [14] 35.8% | [15] 76.2% | [16] 37.9% | [17] 24.1% | [18] 80.5% | [19] 31.4% | [20] 11%

CCOC(=O)c1sc(N/N=C(\C)c2ccc3c(c2)Nc2ccccc2S3)nc1C
active: [1] 5.74% | [9] -58.4%
inactive: [2] 30% | [3] 97.7% | [4] 49.7% | [5] 27.3% | [6] 21.9% | [7] 20.8% | [8] 32.4% | [10] 39.1% | [11] 10.7% | [12] 26.1% | [13] 51.3% | [14] 29.4% | [15] 36.8% | [16] 16.9% | [17] 32.2% | [18] 30.6% | [19] 32.4% | [20] 14.8%

CC(=O)c1ccc(Nc2nc(SC(C)C)nc(-c3ccccc3)c2C#N)cc1
active: [4] -20% | [9] 0.768% | [14] -53.6% | [15] 6.61% | [16] -56.9% | [17] 8.35%
inactive: [1] 48.7% | [2] 48.1% | [3] 42.3% | [5] 10.2% | [6] 71.9% | [7] 38.1% | [8] 77.9% | [10] 31.3% | [11] 111% | [12] 39.7% | [13] 10.9% | [18] 94.7% | [19] 97.5% | [20] 82.9%

Source: PubChem BioAssay (NCI)
